PubChem BioAssay (Tox21)
Values joined by “and” are separate entries in the source; they are usually repeats but may differ in a detail not shown here. Identical values can stand only once. Inconclusive results are not listed. Where a call stands in place of a potency, no number is given. Active and inactive are the calls of the source. Unless noted, calls follow the shape of the full dose curve.

tested on: not listed separately; test: Nuclear factor erythroid 2-related factor 2/antioxidant responsive element (Nrf2/ARE) small molecule agonists: qHTS cell viability counter screen in human keratinocytes (AID 1919968; active = well fitted cell-killing curve with a large enough effect in the repeat runs; also: nearly all actives have a fitted effect of over 55% in size); conditions: KeratinoSens HaCaT ARE cells viability, CellTiter-Fluor, 24 h; series mostly up to 92.4 µM
How it was run: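 Cytotoxicity was multiplexed with the Nrf2/ARE luciferase assay in the same wells. Stably transfected HaCaT keratinocytes were treated with test compounds for 23 h at 37 C. Cell viability was then measured by CellTiter-Fluor fluorescence.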

Row | SMILES | Potency
1 | CCCCCCCCCCCCCC | inactive
2 | COc1cc(/C=C/C(=O)O[C@H]2CC[C@]34C[C@]35CC[C@]3(C)[C@@H]([C@H](C)CCC=C(C)C)CC[C@@]3(C)[C@@H]5CC[C@H]4C2(C)C)ccc1O | inactive
3 | CC/C=C\CCOC(=O)C(C)C | inactive
4 | O=C1CC2CC1C1CCCC21 (configuration not stated) | inactive
5 | CC1CNCC(C)O1 (configuration not stated) | inactive
6 | Cc1ccc(C2OC[C@@H]3OC(c4ccc(C)cc4)O[C@H]([C@H](O)CO)[C@@H]3O2)cc1 (some centres not stated) | inactive
7 | CCCCC(O)/C=C(C)/C=C/C=C/C(=O)N1CCCC1=O (configuration not stated) | inactive
8 | CC/C=C\CCO | inactive
9 | O=C(O)c1cc(=O)[nH]c(=O)[nH]1 | inactive
10 | CC12CCC(C1)C(C)(C)C2O (configuration not stated) | inactive
11 | O=C(C(=O)c1ccccc1)c1ccccc1 | inactive
12 | CCOC(=O)c1cc(=O)c2c(OCC(COc3cccc4oc(C(=O)OCC)cc(=O)c34)OC(=O)[C@@H](N)CCCCN)cccc2o1 | inactive
13 | COc1ccc(C)cc1 | inactive
14 | O=S(=O)(O)CCN1CCN(CCO)CC1 | inactive

tested on: not listed separately; test: Nuclear factor erythroid 2-related factor 2/antioxidant responsive element (Nrf2/ARE) small molecule agonists: luciferase reporter gene qHTS assay in human keratinocytes (AID 1919969); conditions: KeratinoSens HaCaT ARE-luciferase, luminescence, 24 h; series mostly up to 92.4 µM; also: nearly all actives have a fitted effect of over 35% in size; also: potency is read from the fitted curve at half-maximal effect

Row | SMILES | Potency
15 | CCC(N)(CO)CO | inactive
16 | CCCCOC(=O)CCS | inactive
17 | CC(=O)S[C@H](C(=O)N[C@H]1Cc2ccccc2[C@H]2CCC[C@@H](C(=O)O)N2C1=O)C(C)C | inactive
18 | CCCCCCCCCOS(=O)(=O)O | inactive
19 | COC(=O)c1ccc([N+](=O)[O-])cc1 | inactive
20 | COC(=O)Cc1cccc2ccccc12 | inactive
21 | CCCCCCCCCCCC(=O)OC[C@@H](O)[C@H]1OC[C@H](OCCO)[C@H]1OCCO | 23.7 µM (active)
22 | CCCCCCCC(=O)OCCCCCC | inactive
23 | CC(=O)NC(Cc1ccccc1)C(=O)O (configuration not stated) | inactive
24 | Cc1nc2ccccc2s1 | inactive
25 | CCO[Si](C)(C)OCC | inactive
26 | Cc1nc(-c2ccc3c(c2)CCN(CCC2CCC(NC(=O)/C=C/c4ccc(F)cc4)CC2)CC3)no1 (configuration not stated) | inactive
27 | O=C(O)CCS | inactive
28 | CCN(CC#N)c1cccc(C)c1 | inactive
29 | CC(C)(C)c1ccc(O)c(C(C)(C)C)c1 | 9.65 µM (active) and 61.1 µM (active)
30 | CC12CC3CC(C)(C1)CC(N)(C3)C2 | inactive
31 | O=C(/N=N/C(=O)OCc1ccccc1)OCc1ccccc1 | inactive
32 | CC(C)C(=O)O | inactive
33 | c1ccc2cc3c4ccccc4c4ccccc4c3cc2c1 | 24.4 µM (active)
34 | CO[Si](CCCNCCC[Si](OC)(OC)OC)(OC)OC | inactive

Row | SMILES | Potency
35 | CCCCCCCCS(=O)(=O)Cl | inactive
36 | C=Cc1ccccn1 | inactive
37 | Nc1ccc(S(=O)(=O)Nc2ccc(Cl)nn2)cc1 | inactive
38 | COC(=O)c1ccccc1C(=O)O | inactive
39 | CC(=O)SC[C@@H](C)C(=O)N1CCC[C@H]1C(=O)N[C@@H](Cc1ccccc1)C(=O)O | inactive
40 | CCCCCCCCCCCCCC | inactive
41 | COc1cc(/C=C/C(=O)O[C@H]2CC[C@]34C[C@]35CC[C@]3(C)[C@@H]([C@H](C)CCC=C(C)C)CC[C@@]3(C)[C@@H]5CC[C@H]4C2(C)C)ccc1O | inactive
42 | CC/C=C\CCOC(=O)C(C)C | inactive
43 | O=C1CC2CC1C1CCCC21 (configuration not stated) | inactive
44 | CC1CNCC(C)O1 (configuration not stated) | inactive
45 | Cc1ccc(C2OC[C@@H]3OC(c4ccc(C)cc4)O[C@H]([C@H](O)CO)[C@@H]3O2)cc1 (some centres not stated) | inactive
46 | CCCCC(O)/C=C(C)/C=C/C=C/C(=O)N1CCCC1=O (configuration not stated) | inactive
47 | CC/C=C\CCO | inactive
48 | O=C(O)c1cc(=O)[nH]c(=O)[nH]1 | inactive
49 | CC12CCC(C1)C(C)(C)C2O (configuration not stated) | inactive
50 | O=C(C(=O)c1ccccc1)c1ccccc1 | inactive
51 | CCOC(=O)c1cc(=O)c2c(OCC(COc3cccc4oc(C(=O)OCC)cc(=O)c34)OC(=O)[C@@H](N)CCCCN)cccc2o1 | inactive
52 | COc1ccc(C)cc1 | inactive
53 | O=S(=O)(O)CCN1CCN(CCO)CC1 | inactive

target: Gonadotropin-releasing hormone receptor (Homo sapiens) (UniProt P30968); test: Human gonadotropin-releasing hormone receptor (GnRHR) small molecule agonists, calcium flux assay in GnRHR-HEK293 cells (AID 1920063); conditions: calcium flux fluorescence, agonist mode; series mostly up to 57.6 µM; also: nearly all actives have a fitted effect of over 35% in size
Sequence (P30968 whole entry, looked up): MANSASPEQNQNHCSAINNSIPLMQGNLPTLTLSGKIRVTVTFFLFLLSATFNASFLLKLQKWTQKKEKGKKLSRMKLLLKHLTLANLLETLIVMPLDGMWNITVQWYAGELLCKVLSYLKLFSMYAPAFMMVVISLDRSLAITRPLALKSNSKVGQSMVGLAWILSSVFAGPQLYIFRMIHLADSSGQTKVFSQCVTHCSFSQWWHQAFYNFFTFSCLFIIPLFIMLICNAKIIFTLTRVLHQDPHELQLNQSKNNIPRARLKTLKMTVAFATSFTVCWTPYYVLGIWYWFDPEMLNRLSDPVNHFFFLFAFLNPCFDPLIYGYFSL
How it was run: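 Agonist activity was measured as intracellular calcium flux in HEK293 cells engineered to stably express human GnRHR. After dye loading for 1 hour at 37 C, compounds in DMSO were added and fluorescence was followed for 3 minutes.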

Row | SMILES | Potency
54 | CCC(N)(CO)CO | inactive
55 | CCCCOC(=O)CCS | inactive
56 | CC(=O)S[C@H](C(=O)N[C@H]1Cc2ccccc2[C@H]2CCC[C@@H](C(=O)O)N2C1=O)C(C)C | inactive
57 | CCCCCCCCCOS(=O)(=O)O | inactive
58 | COC(=O)c1ccc([N+](=O)[O-])cc1 | inactive
59 | COC(=O)Cc1cccc2ccccc12 | inactive
60 | CCCCCCCCCCCC(=O)OC[C@@H](O)[C@H]1OC[C@H](OCCO)[C@H]1OCCO | inactive
61 | CCCCCCCC(=O)OCCCCCC | inactive
62 | CC(=O)NC(Cc1ccccc1)C(=O)O (configuration not stated) | inactive
63 | Cc1nc2ccccc2s1 | inactive
64 | CCO[Si](C)(C)OCC | inactive
65 | Cc1nc(-c2ccc3c(c2)CCN(CCC2CCC(NC(=O)/C=C/c4ccc(F)cc4)CC2)CC3)no1 (configuration not stated) | inactive
66 | O=C(O)CCS | inactive
67 | CCN(CC#N)c1cccc(C)c1 | inactive
68 | CC(C)(C)c1ccc(O)c(C(C)(C)C)c1 | inactive
69 | CC12CC3CC(C)(C1)CC(N)(C3)C2 | inactive
70 | O=C(/N=N/C(=O)OCc1ccccc1)OCc1ccccc1 | inactive
71 | CC(C)C(=O)O | inactive
72 | c1ccc2cc3c4ccccc4c4ccccc4c3cc2c1 | inactive
73 | CO[Si](CCCNCCC[Si](OC)(OC)OC)(OC)OC | inactive

Row | SMILES | Potency
74 | CCCCCCCCS(=O)(=O)Cl | inactive
75 | C=Cc1ccccn1 | inactive
76 | Nc1ccc(S(=O)(=O)Nc2ccc(Cl)nn2)cc1 | inactive
77 | COC(=O)c1ccccc1C(=O)O | inactive
78 | CC(=O)SC[C@@H](C)C(=O)N1CCC[C@H]1C(=O)N[C@@H](Cc1ccccc1)C(=O)O | inactive
79 | CCCCCCCCCCCCCC | inactive
80 | COc1cc(/C=C/C(=O)O[C@H]2CC[C@]34C[C@]35CC[C@]3(C)[C@@H]([C@H](C)CCC=C(C)C)CC[C@@]3(C)[C@@H]5CC[C@H]4C2(C)C)ccc1O | inactive
81 | CC/C=C\CCOC(=O)C(C)C | inactive
82 | O=C1CC2CC1C1CCCC21 (configuration not stated) | inactive
83 | CC1CNCC(C)O1 (configuration not stated) | inactive
84 | Cc1ccc(C2OC[C@@H]3OC(c4ccc(C)cc4)O[C@H]([C@H](O)CO)[C@@H]3O2)cc1 (some centres not stated) | inactive
85 | CCCCC(O)/C=C(C)/C=C/C=C/C(=O)N1CCCC1=O (configuration not stated) | inactive
86 | CC/C=C\CCO | inactive
87 | O=C(O)c1cc(=O)[nH]c(=O)[nH]1 | inactive
88 | CC12CCC(C1)C(C)(C)C2O (configuration not stated) | inactive
89 | O=C(C(=O)c1ccccc1)c1ccccc1 | inactive
90 | CCOC(=O)c1cc(=O)c2c(OCC(COc3cccc4oc(C(=O)OCC)cc(=O)c34)OC(=O)[C@@H](N)CCCCN)cccc2o1 | inactive
91 | COc1ccc(C)cc1 | inactive
92 | O=S(=O)(O)CCN1CCN(CCO)CC1 | inactive
